Records with an inconclusive call do not appear. Entries that show only a call come without a potency. A structure can be active in one record and inactive in another. The source made the active and inactive calls. Calls come from the whole dose curve; as a rule, active = well fitted inhibition curve with a large enough effect in the repeat runs; inconclusive = weak or mixed curves, or effect the other way; inactive = no such curve, though single readings can be large or run the other way.
Potency is the fitted concentration of half-maximal effect.

A short description of the assay: qHTS assay to identify small molecule antagonists of the retinoic acid receptor (RAR) signaling pathway (AID 1159552; note: nearly all actives have a fitted effect of over 50% in size). The following applies: C3RL4 RARE luciferase reporter, retinol-stimulated, 6 h; series mostly up to 92.4 µM. An outline of the steps: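 Test chemicals and DMSO controls were pin-transferred onto C3RL4 cells a day after seeding; retinol (1 uM final) followed at once. Luminescent reporter output was quantified after 6 hr of co-incubation and 30 min with detection reagent.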
On to `CS(=O)(=O)c1ccc(Cl)cc1`, for which the Potency result is “inactive”. Then `CCCCCCCCC(=O)O`, with “inactive”.

Regarding `Nc1cccc(C(F)(F)F)c1`, the Potency entry is “inactive”. In the case of `C=CC(=O)NCOCCCC`, the Potency result is “inactive”. Then `CCOC(=O)c1ccc(O)cc1`, with “inactive”; and `Nc1cccc(N)n1`, with “inactive”. Then `OC[C@H]1O[C@@H](Oc2ccc(O)cc2)[C@H](O)[C@@H](O)[C@@H]1O`, with “inactive”; and `Cc1cc(C)c(O)c(C)c1`, with “inactive”; and `O=Cc1ccc(CO)o1`, with “inactive”. Then `CCCCCCCCCCCC(=O)N(C)CC(=O)O`, with “inactive”; and `CCCCC(CC)COC(=O)c1ccc(C(=O)OCC(CC)CCCC)cc1` (stereo not drawn), with “inactive”.

Turning to `CCCCC(=O)O`, the Potency result is “inactive”. Then `COCN(COC)c1nc(N(COC)COC)nc(N(COC)COC)n1`, with “inactive”. Then `NCCNCCNCCN`, with “inactive”; and `CC(=O)OC/C=C(\C)CCC=C(C)C`, with “inactive”; and `Cc1cccc(C)c1[N+](=O)[O-]`, with “inactive”. For `N#CCC(=O)O`, the Potency entry was “inactive”. With `CC1=CC(=O)CC(C)(C)C1`, the Potency was 4.99 µM (active) and inactive. In the case of `CCCCCCC(=O)O`, the Potency entry was “inactive”. Then `CCCOC(=O)NCCCN(C)C`, with “inactive”. Then `CN1CCCC1=O`, with “inactive”; and `CC(C=O)Cc1ccc(C(C)(C)C)cc1` (stereo not drawn), with “inactive”; and `OCC(O)CS` (stereo not drawn), with “inactive”. With `O=C1OC(=O)c2c(Cl)c(Cl)c(Cl)c(Cl)c21`, the Potency entry is “inactive”. On to `CCOC(=O)CC(=O)OCC`, for which the Potency entry is “inactive”. Regarding `Cc1cc(C)cc(O)c1`, the Potency entry was “inactive”. Then `COC(=O)/C=C\C(=O)OC`, with “inactive”; and `OCCOCCOCCOCCOCCO`, with “inactive”; and `O=C(Cl)c1ccc(C(=O)Cl)cc1`, with “inactive”. For `C[Si](C)(C)N[Si](C)(C)C`, the Potency entry is “inactive”. Turning to `Cc1ccc([N+](=O)[O-])cc1N`, the Potency entry is “inactive”. Then `C[n+]1ccn(CCO)c1`, with “inactive”.

In the case of `OCC(CO)(CO)CO`, the Potency entry was “inactive”.

With `O=C(c1ccccc1)c1ccc(O)c(O)c1O`, the Potency entry was “inactive”. Then `C=C(CC(=O)O)C(=O)O`, with “inactive”. Then `CC(=O)OC[C@H]1O[C@@](COC(C)=O)(O[C@H]2O[C@H](COC(C)=O)[C@@H](OC(C)=O)[C@H](OC(C)=O)[C@H]2OC(C)=O)[C@@H](OC(C)=O)[C@@H]1OC(C)=O`, with “inactive”. Then `Cc1ccncc1`, with “inactive”; and `COc1ccc([C@@H]2CC(=O)c3c(O)cc(O[C@@H]4O[C@H](CO[C@@H]5O[C@@H](C)[C@H](O)[C@@H](O)[C@H]5O)[C@@H](O)[C@H](O)[C@H]4O)cc3O2)cc1OC`, with “inactive”.

The record behind these values is PubChem BioAssay (Tox21).
